22 compounds from PubChem BioAssay (Tox21) can be followed below.

Molecules are shown by their SMILES. Where “and” joins values, the source holds several entries; their conditions need not be identical. Identical values can stand only once. Records with an inconclusive call do not appear. Calls of active or inactive are those of the source. Unless noted, calls come from the whole dose curve; as a rule, active = well fitted curve in the direction sought with a large enough effect in the repeat runs; inconclusive = weak or mixed curves; inactive = flat fitted curve, though single readings scatter.

Experiment [1] can be described thus: qHTS assay to test for compound auto fluorescence at 535 nm (green) in HEK293 cells (AID 720680).
Experiment [2] in a line: qHTS assay to test for compound auto fluorescence at 535 nm (green) in HEK293 cell free culture (AID 720682). In short, it runs like this: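 Steps: dispense DMEM/10% FBS into empty wells; pin in compound or DMSO; measure fluorescence at 485/535 nm. Values are fluorescein equivalents.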
A general note: Quantitative high-throughput screening tests each substance at several concentrations.

Experiment [3] is described as follows: qHTS assay to test for compound auto fluorescence at 590 nm (red) in HEK293 cell free culture (AID 720683). In short, it runs like this:
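Cell-free wells of DMEM with 10% FBS received compound, and intrinsic fluorescence was read at excitation/emission 540/590 nm. Values expressed as equivalence to Rose Bengal sodium.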

A short description of experiment [4]: qHTS assay to test for compound auto fluorescence at 590 nm (red) in HepG2 cell free culture (AID 720684). In a few lines:
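Rose Bengal sodium served as the reference for red signal. Test compounds were dispensed into serum-containing MEM (10% FBS) without cells, and plates were read at 540/590 nm.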

A short description of experiment [5]: qHTS assay to test for compound auto fluorescence at 460 nm (blue) in HepG2 cell free culture (AID 720685). In a few lines:
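Cell-free plates of MEM plus 10% FBS received 23 nL compound or DMSO vehicle; blue-channel (405/460 nm) intensity scored against triamterene as reference fluorophore.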

A short description of experiment [6]: qHTS assay to test for compound auto fluorescence at 535 nm (green) in HepG2 cell free culture (AID 720686).
Experiment [7] in a line: qHTS assay to test for compound auto fluorescence at 460 nm (blue) in HepG2 cells (AID 720687). In short, it runs like this: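 HepG2 cells in MEM with 10% FBS, attached overnight at 37 C, were exposed to compound or DMSO for 1 hr at 37 C, 5% CO2. Blue fluorescence was read at 405/460 nm, with triamterene as reference fluorophore.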
Experiment [8] in a line: qHTS assay to test for compound auto fluorescence at 460 nm (blue) in HEK293 cell free culture (AID 720681). In short, it runs like this:
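Compounds were added to cell-free DMEM with 10% FBS and fluorescence read directly. The blue channel used 405 nm excitation and 460 nm emission, with triamterene as the reference fluorophore.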

The target in experiment [9] is Glucocorticoid receptor (Homo sapiens) (UniProt P04150). Briefly: qHTS assay to identify small molecule agonists of the glucocorticoid receptor (GR) signaling pathway (AID 720691; active = well fitted activation curve with a large enough effect in the signal ratio in the repeat runs, not every such curve was filed as active; the % refers to the signal ratio; note: potency is the fitted concentration of half-maximal effect). In short, it runs like this:
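Steps: seed GR-bla HeLa cells, incubate 4 h at 37 C/5% CO2; pin-transfer DMSO-dissolved compounds; incubate 18 h at 37 C; add LiveBLAzer B/G FRET substrate; after 2 h at room temperature, measure fluorescence.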

For experiment [10] the target is unchanged. Put plainly: qHTS assay to identify small molecule antagonists of the glucocorticoid receptor (GR) signaling pathway (AID 720692; active = well fitted inhibition curve with a large enough effect in the signal ratio in the repeat runs, not every such curve was filed as active; the % refers to the signal ratio; note: potency is the fitted concentration of half-maximal effect). In short, it runs like this: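 Antagonism was scored as loss of dexamethasone-driven (5 nM final) reporter signal in HeLa cells bearing a glucocorticoid response element–beta-lactamase construct, after 18 h compound exposure at 37 C and 2 h FRET substrate loading.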

Chain of Glucocorticoid receptor (Homo sapiens) (P04150 whole entry, looked up): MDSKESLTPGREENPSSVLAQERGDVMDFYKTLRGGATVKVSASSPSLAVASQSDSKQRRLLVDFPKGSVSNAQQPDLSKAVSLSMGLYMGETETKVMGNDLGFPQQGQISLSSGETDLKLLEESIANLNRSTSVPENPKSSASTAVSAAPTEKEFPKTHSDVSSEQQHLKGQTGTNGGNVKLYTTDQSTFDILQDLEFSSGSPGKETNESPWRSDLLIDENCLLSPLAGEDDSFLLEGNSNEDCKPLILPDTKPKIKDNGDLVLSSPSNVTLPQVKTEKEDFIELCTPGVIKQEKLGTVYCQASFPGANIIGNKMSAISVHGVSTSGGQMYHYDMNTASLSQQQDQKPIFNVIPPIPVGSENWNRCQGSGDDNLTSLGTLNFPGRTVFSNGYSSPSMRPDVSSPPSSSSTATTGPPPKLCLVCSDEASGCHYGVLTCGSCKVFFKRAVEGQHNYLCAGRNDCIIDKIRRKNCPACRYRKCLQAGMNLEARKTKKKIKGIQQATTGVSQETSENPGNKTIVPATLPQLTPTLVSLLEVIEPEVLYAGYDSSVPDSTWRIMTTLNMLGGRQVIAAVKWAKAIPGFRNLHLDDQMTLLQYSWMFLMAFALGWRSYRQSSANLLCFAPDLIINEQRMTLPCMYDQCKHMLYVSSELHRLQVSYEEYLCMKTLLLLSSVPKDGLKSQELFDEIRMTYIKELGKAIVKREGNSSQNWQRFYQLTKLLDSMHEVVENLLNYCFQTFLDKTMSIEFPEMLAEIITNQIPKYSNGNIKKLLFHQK

For the compound `CCCCCCCCOc1ccc(C(=O)c2ccccc2)c(O)c1`, the call in [1], in [2], in [3], in experiment [4], in experiment [5] and in experiment [6] was inactive. The compound was classed as inactive in [7].

With `O=C(OCc1ccccc1)c1ccccc1`, the compound was called inactive in experiment [1], in experiment [8], in experiment [2], in experiment [3], in [4] and in experiment [5]. The call in experiment [6] and in [7] was inactive. The Potency result in [9] and in experiment [10] was “inactive” throughout.

With `C#C[C@]1(O)CC[C@H]2[C@@H]3CCc4cc(O)ccc4[C@H]3CC[C@@]21C`, the outcome in [1], in [8], in [2], in [3], in [4] and in [5] was inactive. In addition, the outcome in [6] and in [7] was inactive. Moreover, the Potency in experiment [10] is 1.54 µM (active).

On to `C=CCOC(=O)CC(C)C`, for which the call in experiment [1], in [8], in [2], in experiment [3], in experiment [4] and in experiment [5] was inactive. Also, the compound was classed as inactive in experiment [6] and in experiment [7]. Moreover, the Potency entry in experiment [9] and in [10] was “inactive” each time.

Take `CC1=NN(c2ccccc2)C(=O)C1`: the outcome in experiment [1], in [8], in [2], in experiment [3], in experiment [4] and in [5] was inactive. The compound was called inactive in experiment [6] and in experiment [7]. In addition, the Potency result in experiment [9] and in experiment [10] was “inactive” each time.

Consider `O=[N+]([O-])c1ccc(O)cc1`, for which the compound was classed as inactive in [1], in experiment [2], in experiment [3], in experiment [4], in [5] and in experiment [6]. Further, in experiment [7], the outcome was inactive.

Turning to `N[C@@H](Cc1c[nH]c2ccc(O)cc12)C(=O)O`, the result in experiment [1], in experiment [8], in experiment [2], in experiment [3], in [4] and in experiment [5] was inactive. In addition, the compound was classed as inactive in experiment [6] and in experiment [7]. Also, the Potency entry in experiment [9] and in experiment [10] was “inactive” throughout.

As to `COCC(C)N` (stereo unspecified), the call in [1], in experiment [8], in [2], in experiment [3], in [4] and in experiment [5] was inactive. Moreover, the compound was called inactive in [6] and in experiment [7]. For the same compound, the Potency entry in [9] and in experiment [10] was “inactive” throughout.

For `C=CC(=O)NC(C)(C)CS(=O)(=O)O`, the result in experiment [1], in experiment [2], in experiment [3], in [4], in experiment [5] and in experiment [6] was inactive. Moreover, the compound was called inactive in [7].

Take `CC(C)(C)NCC(O)c1ccc(O)c(CO)c1` (stereo unspecified): the compound was classed as inactive in [1], in [8], in experiment [2], in [3], in experiment [4] and in experiment [5]. Moreover, the outcome in experiment [6] and in [7] was inactive. The Potency entry in [9] and in [10] was “inactive” each time.

Regarding `COc1ccccc1O`, the compound was called inactive in experiment [1], in experiment [8], in [2], in experiment [3], in [4] and in [5]. Moreover, the outcome in experiment [6] and in experiment [7] was inactive. Besides, the Potency entry in experiment [9] and in [10] was “inactive” in each case.

For the compound `CCCCOCCOCCOC(C)=O`, the call in experiment [1], in experiment [8], in [2], in [3], in [4] and in [5] was inactive. Also, the compound was called inactive in experiment [6] and in experiment [7]. For the same compound, the Potency result in [9] and in [10] was “inactive” each time.

For the compound `COc1cc(O)c(C(=O)c2ccccc2)cc1S(=O)(=O)O`, the call in experiment [1], in experiment [2], in experiment [3], in [4], in [5] and in [6] was inactive. In addition, in [7], the compound was called inactive.

Consider `Nc1ccc(N=Nc2ccccc2)c(N)n1`, for which the outcome in [1], in [2], in experiment [3], in experiment [4], in experiment [5] and in experiment [6] was inactive. Besides, the outcome in experiment [7] was inactive.

Take `CC1=C(/C=C/C(C)=C/C=C/C(C)=C/C(=O)O)C(C)(C)CCC1`: the result in experiment [1], in experiment [8], in experiment [2], in [3], in experiment [4] and in experiment [5] was inactive. Besides, the compound was called inactive in [6] and in [7]. Besides, the Potency in experiment [10] was 54.9 µM (active).

Regarding `CCCCCCCC(=O)OCC(O)CO` (stereo unspecified), the compound was classed as inactive in [1], in [2], in experiment [3], in [4], in experiment [5] and in experiment [6]. For the same compound, the compound was classed as inactive in experiment [7]. Besides, the Potency entry in experiment [9] and in experiment [10] was “inactive” throughout.

On to `Cc1ccc(O)c(-n2nc3ccccc3n2)c1`, for which the call in experiment [1], in experiment [2], in experiment [3], in experiment [4], in [5] and in experiment [6] was inactive. For the same compound, the call in experiment [7] was inactive. The Potency result in experiment [9] and in experiment [10] was “inactive” throughout.

`CN(C)Cc1cc(CN(C)C)c(O)c(CN(C)C)c1`: the result in [1], in experiment [2], in experiment [3], in experiment [4], in experiment [5] and in [6] was inactive. Moreover, in experiment [7], the compound was called inactive. For the same compound, the Potency entry in experiment [9] and in experiment [10] was “inactive” in each case.

As for `C[C@]12C[C@H](O)[C@H]3[C@@H](CCC4=CC(=O)CC[C@@]43C)[C@@H]1CC[C@@H]2C(=O)CO`, the call in experiment [1], in [2], in experiment [3], in experiment [4], in [5] and in experiment [6] was inactive. The result in [7] was inactive. In addition, the Potency in experiment [9] was 169 nM (active) and 69.3 nM (active) and 123 nM (active); in [10], 674 nM (active) and 390 nM (active).

Consider `CCCCOC(=O)CCCCCCCCC(=O)OCCCC`, for which the compound was called inactive in experiment [1], in experiment [2], in experiment [3], in experiment [4], in experiment [5] and in experiment [6]. In experiment [7], the call was inactive. The Potency result in [9] and in experiment [10] was “inactive” in each case.

On to `NCCNc1cccc2ccccc12`, for which the compound was called inactive in experiment [1], in [2], in [3], in [4], in [5] and in experiment [6]. Also, the result in experiment [7] was inactive. Besides, the Potency result in [9] and in experiment [10] was “inactive” throughout.

`CN/C(=C\[N+](=O)[O-])NCCSCc1ccc(CN(C)C)o1`: the compound was called inactive in experiment [1], in [2], in experiment [3], in experiment [4], in [5] and in experiment [6]. The compound was called inactive in experiment [7]. Further, the Potency result in experiment [9] and in [10] was “inactive” each time.
